Measured values taken from PubChem BioAssay (NCI).
This is part of a sample that, as a whole, favours compounds with a hit. Of some 83,000 tested, about 20% had one in any assay.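 48-hour exposure, single concentration, 96-well plates; percent growth endpoint where 0 means no net growth. Active: below 10.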 Activity calls are given as the source filed them.

Columns and labels:
Assay in all cases: NCI-60 one-dose screen, 48 h (100 = growth as untreated, 0 = no growth, -100 = all killed)
Conditions in all cases: 10 µM unless noted
[1] = test system: NCI-H23 lung
[2] = test system: NCI-H226 lung
[3] = test system: NCI-H322M lung
[4] = test system: HOP-62 NSCLC
[5] = test system: NCI-H460 lung
[6] = test system: HOP-92 NSCLC
[7] = test system: A549/ATCC NSCLC
[8] = test system: 786-0 renal
[9] = test system: COLO 205 colon

Measured: growth

COc1ccc2c(c1)[n+](=O)c(C(=O)/C=C/c1cc(OC)c(OC)c(OC)c1)c(C)n2[O-]
inactive: [1] 65.9% | [2] 79.1% | [3] 81.3% | [4] 101% | [5] 44.7% | [6] 63.7% | [7] 74.1% | [8] 70.9% | [9] 58.9%

COc1cc(C2CC(c3ccc(C)cc3)=NN2C=O)ccc1OCCN(C)C (configuration not stated)
inactive: [1] 106% | [2] 86.4% | [3] 94.3% | [4] 87.9% | [5] 99% | [6] 77.7% | [7] 84.6% | [8] 101% | [9] 95.8%

COc1ccc2c(c1)c(CC(=O)[Se]C)c(C)n2C(=O)c1ccc(Cl)cc1
active: [1] 5.36% | [2] -34% | [4] -0.299% | [5] 3.41% | [6] -6.92% | [7] 7.25% | [8] 9.49%
inactive: [3] 55.8% | [9] 50.1%

COC(=O)c1cc2oc(/C=N\NC(=O)c3cc4oc(C)c(C)c4[nH]3)cc2[nH]1
active: [6] -34.1%
inactive: [1] 104% | [2] 117% | [3] 106% | [4] 110% | [5] 111% | [7] 112% | [8] 107% | [9] 94%

Cc1cc(C)nc(NS(=O)(=O)c2ccc(Nc3nc4nc(SCc5ccccc5)nc(-c5ccc(O)cc5)c4c(=O)[nH]3)cc2)n1
active: [6] -9.71%
inactive: [1] 106% | [2] 93.8% | [3] 111% | [4] 93.4% | [5] 107% | [7] 98% | [8] 97% | [9] 103%

C=C1CCC2C3(C)COC(c4ccccc4)OC3CCC2(C)C1C/C=C1/C(=O)OCC1OC(C)=O (configuration not stated)
inactive: [1] 101% | [2] 59.6% | [3] 97% | [4] 96.1% | [5] 103% | [6] 100% | [7] 83.9% | [8] 95.3% | [9] 103%

O=C(CN1CCN(c2ccc(Cl)cc2)CC1)N1CCN(c2nnc(-c3ccccc3)c(-c3ccccc3)n2)CC1
inactive: [1] 34.9% | [2] 43.7% | [3] 80.7% | [4] 58.1% | [5] 30.7% | [6] 39.1% | [8] 35.9% | [9] 33%
active: [7] -6.5%

CCOC(=O)c1cc2oc(/C=C/c3cc(=O)c4cc(Cl)ccc4o3)cc2[nH]1
active: [6] -17.9%
inactive: [1] 98.6% | [2] 76.9% | [3] 108% | [4] 99.6% | [5] 88.9% | [7] 99% | [8] 97.7% | [9] 93.9%

Cc1cc(C)cc(S(=O)(=O)n2ccc(-c3ccc4c(c3)CCC(C)(C)O4)n2)c1
inactive: [1] 73.6% | [2] 66.8% | [3] 92% | [4] 116% | [5] 84.4% | [6] 78.1% | [7] 80.8% | [8] 82.8% | [9] 103%

CC(C)N(Cc1ccccc1)c1c(S)ssc1=S
active: [3] 7.56% | [4] 9.6% | [5] 4.45% | [6] -36.2% | [7] 4.58% | [9] -40.1%
inactive: [1] 22.8% | [2] 14.2% | [8] 10.6%

COc1ccc(NS(=O)(=O)N2CCCCC2)cc1
inactive: [1] 106% | [2] 96.2% | [3] 102% | [4] 107% | [5] 113% | [6] 84.6% | [7] 108% | [8] 109% | [9] 105%

Cc1ccccc1NC(=O)NC(CC(N)=O)c1ccc2c(c1)nc(-c1cccc(Oc3ccc(C(C)(C)C)cc3)c1)n2CCCN1CCCCC1C (configuration not stated)
active: [5] -30.7% | [9] -65.6%
inactive: [1] 64.7% | [2] 109% | [3] 65% | [4] 25.8% | [6] 13.5% | [7] 54.9% | [8] 26.7%

COC(=O)[C@H](Cc1cnc[nH]1)NC(=O)[C@@H](NC(=O)Nc1cc(C(F)(F)F)cc(C(F)(F)F)c1)C(C)C
active: [1] -70.6% [100 µM] | [2] -44.1% [100 µM] | [3] -94.9% [100 µM] | [4] -92.5% [100 µM] | [5] -42.5% [100 µM] | [6] -96.7% [100 µM] | [7] -70.8% [100 µM] | [8] -90.7% [100 µM] | [9] -82.6% [100 µM]

FC(F)(F)c1ccc(-c2cnc(-c3nn[nH]n3)nc2NC2CCCCCC2)cc1
inactive: [1] 66% [50 µM] | [2] 70.9% [50 µM] | [3] 51.1% [50 µM] | [4] 63.7% [50 µM] | [5] 34.6% [50 µM] | [7] 81.1% [50 µM] | [8] 49.8% [50 µM] | [9] 95% [50 µM]
active: [6] -8.27% [50 µM]

Cc1ccc2nc3c(n2c1)C(=O)C(=O)c1ccccc1-3
active: [1] -12.4% | [2] -44.1% | [3] -80.7% | [4] -74.9% | [5] -71.1% | [6] -77.2% | [7] -77.3% | [8] -81% | [9] -69.2%

CC(=O)Nc1c(Cl)cc2c(c1Cl)Cc1cc([N+](=O)[O-])ccc1-2
inactive: [1] 88% | [2] 85% | [3] 94.9% | [4] 69.6% | [5] 81.3% | [6] 53.3% | [7] 74.5% | [8] 77.9% | [9] 103%

CC[C@@H](C)/C=C(C)/C=C/C(=O)c1c(O)c(-c2ccc(O)cc2)cn(OC2CC(=O)CCC(C)OC(=O)CC2O)c1=O (some centres not stated)
active: [3] 5.13% | [4] 7.07% | [5] -19.6% | [8] -6.82%
inactive: [1] 26.8% | [2] 15.8% | [6] 57.7% | [7] 17.9% | [9] 67.8%

O=[N+]([O-])c1ccc(NS(=O)(=O)c2ccc(Cl)c(Cl)c2)cc1
active: [6] -1.71%
inactive: [1] 81.5% | [2] 82.5% | [3] 111% | [4] 82% | [5] 77.7% | [7] 75.1% | [8] 76.5% | [9] 122%

Oc1ccc(/C=N/Nc2nc3ccccc3s2)c(O)c1
inactive: [1] 56.8% | [2] 45% | [3] 11.9% | [4] 26.7% | [5] 10.9% | [6] 62.8% | [7] 18% | [8] 38.3% | [9] 89.3%

COc1cc(C2=NN(C=O)C(c3cccc(Nc4ccnc5cc(Cl)ccc45)c3)C2)cc(OC)c1OC (configuration not stated)
inactive: [1] 77% | [2] 68.9% | [3] 91.1% | [4] 73% | [5] 83.4% | [6] 53.9% | [7] 61.8% | [8] 65.2% | [9] 66.1%

CNNc1ncnc2c1cnn2-c1ccc(S(N)(=O)=O)cc1
inactive: [1] 94.2% | [2] 91.3% | [3] 104% | [4] 85.6% | [5] 117% | [6] 41.5% | [7] 92.9% | [8] 91.7% | [9] 120%

CCCCCCCCCCCCC1CCCC(C)C1 (configuration not stated)
inactive: [1] 105% | [2] 99.8% | [3] 95% | [4] 90.5% | [5] 101% | [6] 69.1% | [7] 93.1% | [8] 92.3% | [9] 98.1%

O=C1C(=O)c2c(nc3ccc(Cl)cn23)-c2ccccc21
active: [1] -45.4% | [2] -53.9% | [3] -92.1% | [4] -87.9% | [5] -100% | [6] -79.8% | [7] -80.8% | [8] -100% | [9] -100%

COc1cccc(/C=C2\Cc3ccccc3C2=O)c1
inactive: [1] 106% | [2] 107% | [3] 110% | [4] 96.4% | [5] 105% | [6] 85.7% | [7] 87% | [8] 101% | [9] 115%

COc1ccc(NC(=O)[C@@H]2C[C@H]2c2ccccc2)c(C(N)=O)c1
inactive: [1] 91.3% | [2] 101% | [3] 94.2% | [4] 100% | [5] 101% | [6] 94.6% | [7] 97.5% | [8] 106% | [9] 106%

OC(c1cc(-c2cccc(Cl)c2)nc2ccccc12)C1CCCCN1 (configuration not stated)
inactive: [2] 31.2%
active: [1] 3.63% | [3] -12.3% | [4] -67.3% | [5] -47% | [6] -17.6% | [7] -90.4% | [8] -82.6% | [9] -85.7%

COc1cc(/C=C/C(=O)c2c(C)n([O-])c3ccc(Cl)cc3[n+]2=O)cc(OC)c1OC
inactive: [1] 81.7% | [2] 80.7% | [3] 90.5% | [4] 110% | [5] 64.3% | [6] 78.6% | [7] 71.7% | [8] 94.4% | [9] 86.8%

COC(=O)[C@H](Cc1cn(C)cn1)NC(=O)[C@H](Cc1ccccc1)NC(=O)Nc1cc(C(F)(F)F)cc(C(F)(F)F)c1
active: [1] -83.3% [100 µM] | [2] -50.9% [100 µM] | [3] -94.2% [100 µM] | [4] -97.4% [100 µM] | [5] -50% [100 µM] | [6] -97.3% [100 µM] | [7] -85.6% [100 µM] | [8] -91.4% [100 µM] | [9] -82.1% [100 µM]
